Activity calls are given as the source filed them. Rule for the calls: active = hit-call score of the fitted dose curve at least 0.9, where 1 is the maximum; inactive = score below 0.9.
Assay: ATG_M_19_CIS: Attagene CIS-FACTORIAL HepG2 Assay for M19 Transcription Factor (Internal Marker) (AID 2282939)
Conditions: HepG2 Attagene CIS-FACTORIAL M19 internal marker reporter; actives raise or lower the signal
Protocol: ATG_CIS is a cell-based, multiplexed-readout assay that uses HepG2, a human liver cell line, with measurements taken at 24 hours after chemical dosing in a 24-well plate.ATG_M_19_CIS is one of 52 assay component(s) measured or calculated from the ATG_CIS assay. It is designed to make measurements of mRNA induction, a form of inducible reporter, as detected with fluorescence intensity signals by Reverse transcription polymerase chain reaction (RT-PCR) and Capillary electrophoresis technology.Data from the assay component ATG_M_19_CIS was analyzed into 1 assay endpoint. This assay endpoint, ATG_M_19_CIS, was analyzed with bidirectional fitting relative to DMSO as the negative control and baseline of activity. Using a type of inducible reporter, measures of mRNA for gain or loss-of-signal activity can be used to understand the background control at the transcription factor-level as they relate to the gene . Furthermore, this assay endpoint can be referred to as a secondary readout, because this assay has produced multiple assay endpoints where this one serves a background control function. To generalize the intended target to other relatable targets, this assay endpoint is annotated to the background measurement intended target family, where the subfamily is internal marker.
Human liver HepG2 cells are transiently transfected with multiple reporter transcription units (MRTUs) in 6-well plates using FuGene 6 reagent (Roche; 3 ml FuGene/1 mg DNA). The MRTU constructs are regulated by a cis-regulating element (promoter). […] A major difference between the CIS and TRANS system is that in CIS activities of endogenous TFs are measured, whereas the TRANS assay evaluates changes in activities of exogenous, chimeric NR-Gal4 proteins. […] At the end of 24 hour incubation, total RNA was isolated using TriZol reagent (Invitrogen). The isolated RNA is then reverse-transcribed using oligo(dT) primer and Mo-MLV reverse transcriptase (Invitrogen) with DNAse I (Ambion) treatment for 30 min. The one-tenth of the produced cDNA was amplified by PCR using Taq DNA polymerase (Invitrogen) and two reporter sequence-specific primers. The PCR products were fluorescently labeled by primer extension with 6-arboxyfluorescein (6-FAM) 5'-labeled reporter sequence-specific primer (2 min at 95 C, 20 s at 68 C and 10 min at 72 C) and these products were digested with 5U of HpaI (New England Biolabs) for 2h at 37 C. The fragments were purified using Qiaquick PCR columns (Qiagen), analyzed on an ABI 3130xL genetic analyzer (Applied Biosystems) with peak positions identified by using a set of X-rhodamine (ROX)-labeled MapMarker1000 molecular weight standards (BioVentures). The raw capillary electrophoresis data was processed using Attagraph software (Attagene).

**Q.** For `Cc1ccc(C(C)C)cc1O`, which outcome is on record?
**A.** Its outcome is “inactive”.

**Q.** Which outcome does the source give for `[Ca+2]` here?
**A.** The outcome was “inactive”.

**Q.** For `CCCC(=O)C(C)=O`, which outcome is on record?
**A.** Its outcome is “inactive”.

**Q.** For `C=C(C)C1CCC(C)CC1O` (stereo not given), which outcome is on record?
**A.** The outcome was “inactive”.

**Q.** For `O=C(O)c1cccc([N+](=O)[O-])c1`, which outcome is on record?
**A.** The outcome was “inactive”.

**Q.** With `C=CC(C)(O)CCC=C(C)CCC=C(C)C` (stereo not given) as the compound, how does the AC50 read?
**A.** The AC50 was 176 µM (active).

**Q.** Which outcome does the source give for `CCC/C=C/C=O` here?
**A.** Its outcome is “inactive”.

**Q.** Which outcome does the source give for `O=S(=O)(O)NC1CCCCC1` here?
**A.** Its outcome is “inactive”.

**Q.** For `O=[N+]([O-])c1ccc(Nc2ccc(Nc3ccccc3)c(S(=O)(=O)O)c2)c([N+](=O)[O-])c1`, which outcome is on record?
**A.** Its outcome is “inactive”.

**Q.** With `CCN(CC)c1ccc2c(-c3ccccc3C(=O)O)c3ccc(=[N+](CC)CC)cc-3oc2c1` as the compound, how does the outcome read?
**A.** The outcome was “inactive”.

**Q.** Which outcome does the source give for `OCCOc1cccc(OCCO)c1` here?
**A.** The outcome was “inactive”.

**Q.** For `CC1CCC2CC1C2(C)C` (stereo not given), which outcome is on record?
**A.** The outcome was “inactive”.

**Q.** For `COC(=O)C1=C(C)NC(C)=C(C(=O)OCCN(C)Cc2ccccc2)C1c1cccc([N+](=O)[O-])c1` (stereo not given), which outcome is on record?
**A.** Its outcome is “inactive”.

**Q.** With `Cc1ccc2sc3cccc(C)c3c2c1` as the compound, how does the outcome read?
**A.** The outcome was “inactive”.

**Q.** Which outcome does the source give for `CC1CCC(C(C)CS)CC1S` (stereo not given) here?
**A.** Its outcome is “inactive”.

**Q.** With `C=CC(C)(CCC=C(C)C)OC=O` (stereo not given) as the compound, how does the outcome read?
**A.** The outcome was “inactive”.

**Q.** With `Clc1cccc(Cl)n1` as the compound, how does the outcome read?
**A.** The outcome was “inactive”.

**Q.** Which outcome does the source give for `C[Si](O[Si](C)(C)C)O[Si](C)(C)C` here?
**A.** The outcome was “inactive”.

**Q.** With `C=C(C)C(=O)Nc1ccc(Cl)c(Cl)c1` as the compound, how does the outcome read?
**A.** The outcome was “inactive”.

**Q.** For `COc1nc(C)nc(N)n1`, which outcome is on record?
**A.** Its outcome is “inactive”.

**Q.** Which outcome does the source give for `O=C(O)CCCCC1CCSS1` (stereo not given) here?
**A.** Its outcome is “inactive”.

**Q.** Which outcome does the source give for `c1ccc2[nH]ccc2c1` here?
**A.** The outcome was “inactive”.

**Q.** Which outcome does the source give for `CC(C)=CCO` here?
**A.** Its outcome is “inactive”.

**Q.** For `CC(C)(C#N)c1cc(Cn2cncn2)cc(C(C)(C)C#N)c1`, which outcome is on record?
**A.** The outcome was “inactive”.

**Q.** With `C=CC[N+](C)(C)CC=C` as the compound, how does the outcome read?
**A.** The outcome was “inactive”.

**Q.** With `CCCCCCC#CC(=O)OC` as the compound, how does the outcome read?
**A.** Its outcome is “inactive”.

**Q.** For `CCCc1c(OCCCOc2ccc(OCC(=O)O)cc2)ccc(C(C)=O)c1O`, which outcome is on record?
**A.** Its outcome is “inactive”.

**Q.** For `CC(C)(Oc1ccc(CCNC(=O)c2ccc(Cl)cc2)cc1)C(=O)O`, which outcome is on record?
**A.** The outcome was “inactive”.

**Q.** With `COCCCOc1ccnc(CS(=O)c2nc3ccccc3[nH]2)c1C` (stereo not given) as the compound, how does the outcome read?
**A.** Its outcome is “inactive”.

**Q.** Which outcome does the source give for `CC(=O)C(=O)O` here?
**A.** The outcome was “inactive”.

**Q.** For `CC(=O)Nc1ccc(C)cc1C`, which outcome is on record?
**A.** The outcome was “inactive”.

**Q.** With `Cc1cc(C2(c3cc(C)c(O)cc3C)OS(=O)(=O)c3ccccc32)c(C)cc1O` as the compound, how does the outcome read?
**A.** Its outcome is “inactive”.

**Q.** With `O=[N+]([O-])c1ccc(C=Cc2ccc([N+](=O)[O-])cc2S(=O)(=O)O)c(S(=O)(=O)O)c1` as the compound, how does the outcome read?
**A.** Its outcome is “inactive”.

**Q.** Which outcome does the source give for `CN(CCOc1ccc(CC2SC(=O)NC2=O)cc1)c1ccccn1` (stereo not given) here?
**A.** Its outcome is “inactive”.

**Q.** For `Clc1ccc2c(c1)C(N1CCNCC1)=Nc1ccccc1O2`, which outcome is on record?
**A.** Its outcome is “inactive”.

**Q.** For `C=C[C@@H](C)CCC=C(C)C`, which outcome is on record?
**A.** Its outcome is “inactive”.

**Q.** Which outcome does the source give for `CC(C)c1ccc(C(C)C)cc1` here?
**A.** The outcome was “inactive”.

**Q.** With `S=C(S)NCCNC(=S)S` as the compound, how does the outcome read?
**A.** Its outcome is “inactive”.

**Q.** With `Cc1cccc(C)c1C` as the compound, how does the outcome read?
**A.** The outcome was “inactive”.

**Q.** With `O=Cc1ccc(Cl)c([N+](=O)[O-])c1` as the compound, how does the outcome read?
**A.** The outcome was “inactive”.

Reference: PubChem BioAssay (EPA / NIEHS)
